Results taken from PubChem BioAssay AID743286 (National Center for Advancing Translational Sciences (NCATS), 2014).
The campaign covered roughly 1,100 compounds. About 340 (31%) were called active. Not shown: some 40% with an inconclusive outcome. Calls come from the whole dose curve; as a rule, active = well fitted inhibition curve with a large enough effect; inconclusive = small, poorly fitted or top-dose-only effect; inactive = flat fitted curve, though single readings scatter. Only a sample is shown.

target: Phosphatidylinositol 5-phosphate 4-kinase type-2 alpha (Homo sapiens) (UniProt P48426); assay: qHTS for Inhibitors of PI5P4K: Confirmation in Primary Assay; settings: PI5P4Kalpha enzyme, ADP-Glo luminescence, 60 min; series mostly up to 76.9 µM; note: nearly all actives have a fitted effect of over 65% in size
In short: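 Kinase rxn: PI5P4Kα + substrate, 5 µM ATP, pH 7.4 HEPES/EGTA/CHAPS, 5% DMSO, 60 min RT. Detection ADP-Glo, luminescence. Controls without substrate or without enzyme.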
Potency is the fitted concentration of half-maximal effect.

Phosphatidylinositol 5-phosphate 4-kinase type-2 alpha (Homo sapiens), sequence (P48426 whole entry, looked up): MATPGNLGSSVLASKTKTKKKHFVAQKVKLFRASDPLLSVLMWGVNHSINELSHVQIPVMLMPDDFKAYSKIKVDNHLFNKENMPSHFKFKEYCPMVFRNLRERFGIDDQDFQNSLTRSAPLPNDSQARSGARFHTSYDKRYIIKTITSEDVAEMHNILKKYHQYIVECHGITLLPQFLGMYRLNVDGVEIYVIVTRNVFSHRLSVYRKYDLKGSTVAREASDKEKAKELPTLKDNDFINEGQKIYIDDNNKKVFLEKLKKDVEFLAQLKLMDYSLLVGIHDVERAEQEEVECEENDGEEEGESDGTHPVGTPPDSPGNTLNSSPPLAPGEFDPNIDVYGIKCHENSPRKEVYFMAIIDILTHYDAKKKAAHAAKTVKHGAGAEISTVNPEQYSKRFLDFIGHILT

Potency, active:
O=C(NCc1ccco1)c1cc2ccc(O)cc2oc1=O 14.1 µM
Oc1cc2c(cc1C(c1ccc(Cl)c(Cl)c1)N1CCCC1)OCO2 (configuration not stated) 12.6 µM
CC(=O)c1ccc(NC(=O)c2cnn3ccccc23)cc1 3.55 µM
O=C(c1cccc(-n2cccc2)c1)N1CCN(S(=O)(=O)c2ccccc2)CC1 3.98 µM
Cn1c(=O)c2[nH]c(-c3ccc(S(=O)(=O)O)cc3)nc2n(C)c1=O 12.6 µM
CN(CC(=O)Nc1cccc(F)c1)C(=O)c1cccc(-n2cccc2)c1 10 µM
CN(C)c1ccc2nc3ccc(=O)cc-3sc2c1 11.2 µM
O=C1NC(c2cc(Cl)cc([N+](=O)[O-])c2O)Nc2ccccc21 (configuration not stated) 8.91 µM
Cc1sc(NC(=O)c2sc3nc4c(C)cccc4cc3c2N)c(C#N)c1C 11.2 µM
Cc1cc2[nH]c3c4ccccc4nc(C)c3c2cc1C 28.2 µM

Potency, inactive:
CN(C)S(=O)(=O)c1cccc(C(=O)OCC(=O)Nc2sccc2C(N)=O)c1
O=C(CSc1nc2[nH]c(=O)cc(O)c2s1)Nc1ccc(Cl)c(C(F)(F)F)c1
CCCCc1c(Cc2ccccc2)ncn1CCc1ccccc1OC
COc1ccc(N(C(=O)C2CSC(=O)C2)C(C(=O)NC(C)(C)C)c2ccncc2)cc1 (configuration not stated)
Cc1csc(NC(=O)CSc2nc3[nH]ncc3c(=O)[nH]2)n1
COc1cccc(CNc2nc(NC(C)C)nc3ccsc23)c1
COc1ccccc1CNc1nc(NCc2cccc(OC)c2OC)c2sccc2n1
S=C(NCc1ccccc1)N1CCc2ccccc2C1
O=C(CSc1nncn1-c1ccccc1)Nc1ccc(N2CCOCC2)cc1
CCC(C)c1nc2ccsc2c(N2CCOC2=O)c1-c1ccccc1 (configuration not stated)
CC[C@]12c3[nH]c4cc(-c5ccco5)ccc4c3CCN1C(=O)[C@@H](CC(=O)NCCC1=CCCCC1)C[C@@H]2C(=O)N1CCN(C(=O)c2ccco2)CC1
CNC(=O)c1nc(C)n(-c2ccc(Cl)cc2Cl)n1
CC(C)NC(=O)N1c2ccccc2Sc2ccccc21
O=C(Oc1ccc(N(Cc2cccs2)C2=NS(=O)(=O)c3ccccc32)cc1)c1ccccc1Cl
CC1Cc2ccccc2N1C(=O)CNc1cccc(S(=O)(=O)N2CCCC2)c1 (configuration not stated)
Cc1cc(C)c2c(N)c(C(=O)Nc3c(C)n(C)n(-c4ccccc4)c3=O)sc2n1
COC(=O)c1c[nH]c(=O)c2ccccc12
